SW480 rereplic = A quantitative high throughput screen for small molecules that induce DNA re-replication in SW480 colon adenocarcinoma cells. SW480 DNA re-replication, Hoechst DNA content imaging, 48 h. Potency, µM (doses to about 46.1 µM), actives largely listed as activators. actives 1.8% (n = 340,000); note: nearly all actives have a fitted effect of over 55% in size
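Readout is total intensity of Hoechst-stained nuclei, excited at 405 nm and collected at 500-530 nm. Compound treatment lasted 48 hr at 37 C in 5% CO2 before staining.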
KB-3-1 cytotox = qHTS assay for MDR1-selective chemotherapeutics: Primary screen using the parental adenocarcinoma cell KB-3-1; actives 1.4% (n = 400,000); KB-3-1 viability, CellTiter-Glo ATP luminescence, 72 h; Potency, µM (top dose mostly 46.1 µM), hits mostly cytotoxic; note: nearly all actives have a fitted effect of over 60% in size
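Screening of KB-3-1 cells (DMEM, 10% FBS, phenol-red free) ran from lowest to highest compound concentration; after 72 h at 37 °C viability was read luminescently and curves fitted.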
IL-1B inflam inh = qHTS for Inhibitors of Inflammasome Signaling: IL-1-beta AlphaLISA Primary Screen | THP-1 LPS/ATP IL-1B secretion, AlphaLISA, 16 h; stronger effect = lower value | activity change, % at 57.5 µM | actives 4.7% (n = 360,000) | AID 743279, 2014; in the data active = activity change below about -50%; inconclusive = mostly about -30% to -49%
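Secreted IL-1B measured by AlphaLISA bead assay after 16 h compound exposure of THP-1 cells; compounds (final up to 57.5 uM) added 1 h before LPS (250 ng/mL) and ATP (1.25 mM) stimulation; lower signal means less secretion.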
MCF10A rerep = A quantitative high throughput screen for small molecules that induce DNA re-replication in MCF 10a normal breast cells; MCF 10A DNA re-replication, Hoechst nuclear intensity, 48 h; AID 624296, 2012; actives 2.9% (n = 350,000); Potency, µM (top dose mostly 46.1 µM), usual class: activators; note: nearly all actives have a fitted effect of over 50% in size
KB-V1 MDR tox = qHTS assay for MDR1-selective chemotherapeutics: Primary screen using the drug-selected MDR subline cells KB-V1; KB-V1 MDR cells viability, CellTiter-Glo, 72 h; Potency, µM (doses to about 46.1 µM), actives largely listed as cytotoxic; actives 3.4% (n = 400,000); note: nearly all actives have a fitted effect of over 60% in size
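Luminescent ATP read-out (CellTiter-Glo, 10 min) measures survival of drug-selected KB-V1 MDR cells after 72 h, 37 degrees C compound exposure. Medium: phenol-red-free DMEM, 10% FBS. Values from fitted concentration-response curves.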
Each line names hits and unclear results; the compound was inactive in the other large screens; ! = not active in a repeat. Rows were chosen to be rich in hits. Some 9.9% of all compounds tested hit in one or more screens of this group. Unless noted, calls come from the whole dose curve; as a rule, active = well fitted curve in the direction sought with a large enough effect; inconclusive = small, poorly fitted or top-dose-only effect, or another doubt; inactive = no such curve, though single readings can be large; an effect the other way counts as inactive or inconclusive.

Cn1cc(Cl)c(C(=O)Nc2nc3ccccc3s2)n1	KB-V1 MDR tox 18.4µM
Cc1cc2n(c(=O)c1C#N)CCCN2c1cccc(Cl)c1	KB-V1 MDR tox 13µM
CCN(C(=O)Cn1c(C(=O)OC)cc2sc(Cl)cc21)c1cccc(C)c1	none (no result: SW480 rereplic, IL-1B inflam inh, MCF10A rerep)
CN1CCN(CCC(=O)Nc2ccccc2)CC1	none
Cc1cc(C)cc(C(=O)N(CCc2ccccc2)C2CC3CCC(C2)N3C)c1 (stereo not given)	SW480 rereplic inconclusive, IL-1B inflam inh -64.9, MCF10A rerep inconclusive, KB-V1 MDR tox inconclusive
CN(Cc1ccccc1)C(=O)c1oc(=O)c2ccccc2c1-c1ccccc1	SW480 rereplic inconclusive, MCF10A rerep inconclusive, KB-V1 MDR tox 8.2µM
COc1ccc(C(C)NC(=O)c2ccc(Br)cc2)cc1OC (stereo not given)	KB-V1 MDR tox 16µM
COc1cccc(N(C(=O)c2snc(C(N)=O)c2N)C(C(=O)NCC2CCCO2)c2cccs2)c1 (stereo not given)	KB-V1 MDR tox inconclusive
C=CCNc1nc(Nc2ccc(OC)c(OC)c2)c2sc(-c3ccccc3)cc2n1	KB-3-1 cytotox 2.06µM, IL-1B inflam inh -108.3, KB-V1 MDR tox inconclusive (no result: SW480 rereplic, MCF10A rerep)
CCOc1ccccc1NC(=O)C(OC(=O)c1ccccc1O)c1ccccc1 (stereo not given)	KB-V1 MDR tox 11.6µM
O=C(CCCn1c(=O)[nH]c2cc(Cl)ccc2c1=O)NCCCN1CCN(c2ccc(F)cc2)CC1	IL-1B inflam inh inconclusive, MCF10A rerep inconclusive
CC(C)CC1C(=O)N(Cc2cn(Cc3ccco3)nn2)CCS(=O)(=O)N1Cc1ccc(-c2ccncc2)cc1 (stereo not given)	IL-1B inflam inh inconclusive (no result: SW480 rereplic, MCF10A rerep)
CC[C@]1(C(=O)OC)[C@H]2C(=O)N(C)C(=O)[C@H]2[C@H]2CN=C(SCc3ccc(OC)cc3)N21	MCF10A rerep inconclusive
C/C(=C(/CCO)SS/C(CCO)=C(\C)N(C=O)Cc1cnc(C)nc1N)N(C=O)Cc1cnc(C)nc1N	none (no result: KB-3-1 cytotox, IL-1B inflam inh, KB-V1 MDR tox)
CCOC(=O)C1=C(COC(=O)/C=C/c2ccc(OC)cc2OC)NC(=O)NC1C (stereo not given)	IL-1B inflam inh inconclusive, KB-V1 MDR tox 6.51µM
COc1cc(/C=C/c2cc[n+](C)cc2)ccc1OCC(=O)Nc1ccccc1	SW480 rereplic 18µM, KB-V1 MDR tox inconclusive
O=C(CNC(=O)OCc1ccccc1)NCC(=O)Oc1ccc([N+](=O)[O-])cc1	none
Cc1cc(C(=O)N/N=C/c2ccc([N+](=O)[O-])s2)c2ccccc2n1	KB-3-1 cytotox inconclusive, IL-1B inflam inh -78.7, MCF10A rerep inconclusive
CN(C)C1C(=O)c2ccccc2C1=O	none
O=S(=O)(Nc1cccc2ncccc12)c1cccs1	SW480 rereplic 6.5µM, KB-3-1 cytotox inconclusive, IL-1B inflam inh -64, MCF10A rerep 16µM, KB-V1 MDR tox inconclusive
CCOc1ccc(Nc2cc(C)nc(-n3nc(C)cc3C)n2)cc1	SW480 rereplic inconclusive, KB-3-1 cytotox 0.41µM, MCF10A rerep inconclusive, KB-V1 MDR tox inconclusive
O=C(O)CCC(=O)N1CCc2c([nH]c3ccccc23)C1C(F)(F)F (stereo not given)	KB-V1 MDR tox inconclusive
CC(C)n1c(N2CCN(CC(=O)Nc3ccc4c(c3)OCCO4)CC2)nc2ccccc21	none
COC(=O)Cc1ccc(NC(=O)C(c2ccccc2)c2ccccc2)cc1	KB-V1 MDR tox 8.2µM
COc1cccc(N2CCN(C(=O)c3ccc(CS(=O)Cc4ccccc4Cl)o3)CC2)c1 (stereo not given)	none
CCN(Cc1ccncc1)C(=O)c1cc(COc2ccc(OC)cc2Cl)on1	none (no result: KB-3-1 cytotox, KB-V1 MDR tox)
COc1cccc(NC(CNS(=O)(=O)c2ccc(C)cc2)c2ccccc2)c1 (stereo not given)	KB-3-1 cytotox inconclusive, KB-V1 MDR tox 18µM (no result: SW480 rereplic, IL-1B inflam inh, MCF10A rerep)
COC(=O)CC(c1ccc(OC)c(OC)c1)c1ccc(OC)c(OC)c1	SW480 rereplic inconclusive
NC[C@@H]1O[C@@H](O[C@H]2[C@H](O)[C@H](O[C@@H]3O[C@H](CO)[C@@H](O)[C@H](N)[C@@H]3O)[C@@H](N)C[C@H]2N)[C@H](N)C[C@@H]1O	none (no result: KB-3-1 cytotox, IL-1B inflam inh, KB-V1 MDR tox)
O=C(CN1CCN(c2ccc(O)cc2)CC1)Nc1cc(S(=O)(=O)N2CCCCC2)ccc1Cl	KB-V1 MDR tox 8.2µM
O=S(=O)(NCc1ccccc1)c1ccc(-c2cnc(C3CC3)o2)cc1	KB-3-1 cytotox 18.4µM!, MCF10A rerep inconclusive, KB-V1 MDR tox 14.6µM!
Cc1cc(C(=O)N/N=C/c2ccc([N+](=O)[O-])cc2)c2ccccc2n1	SW480 rereplic 13µM, KB-3-1 cytotox 5.8µM, MCF10A rerep inconclusive
CC1(C)CC(=O)C=C(c2ccc3c(c2)OCO3)C1	none

High-throughput results: PubChem, National Center for Advancing Translational Sciences (NCATS)
